Cruzain Triton = inhibitors of Trypanosoma cruzi cruzain with detergent. Potency, µM, actives largely listed as inhibitors. purified cruzain, Z-FR-AMC fluorescence, 0.01% Triton. AID 1478. P25779. actives 0.43% (n = 200,000); further: nearly all actives have a fitted effect of over 40% in size
Target sequence (P25779 123-467 limits assumed): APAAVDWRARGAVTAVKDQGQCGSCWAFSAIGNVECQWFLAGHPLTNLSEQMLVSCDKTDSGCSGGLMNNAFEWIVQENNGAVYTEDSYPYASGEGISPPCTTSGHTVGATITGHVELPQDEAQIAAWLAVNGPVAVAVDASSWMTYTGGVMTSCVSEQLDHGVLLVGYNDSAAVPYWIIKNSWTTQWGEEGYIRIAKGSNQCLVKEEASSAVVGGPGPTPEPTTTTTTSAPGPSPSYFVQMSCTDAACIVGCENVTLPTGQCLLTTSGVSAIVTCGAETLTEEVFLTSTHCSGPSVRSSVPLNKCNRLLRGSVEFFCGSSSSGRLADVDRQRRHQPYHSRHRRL
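Steps: dispense cruzain (1.5 nM final) in acetate buffer pH 5.5 with DTT and 0.01% Triton X-100; pin-transfer compounds; incubate 15 min RT; add Z-FR-AMC (2 uM final); read fluorescence every 30 s, using the 60 s intensity change.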
NS1 function inh = blocks influenza NS1 protein function. Potency, µM (doses to about 46.1 µM). actives 0.4% (n = 270,000). AID 2326; calls by dose curve; further: actives are rising curves; nearly all actives have a fitted effect of over 50% in size
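OD600 was taken as the measure of yeast growth restored by compound in an NS1-expressing S. cerevisiae strain. Cells had been washed out of glucose medium and diluted 1:100 into galactose -URA medium, pH 6.0.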
Cruzain inh noDet = cruzain (T. cruzi) inhibition without detergent; P25779; purified cruzain, Z-FR-AMC fluorescence, no detergent; Potency, µM, actives largely listed as inhibitors; actives 2.3% (n = 200,000); AID 1476; further: nearly all actives have a fitted effect of over 40% in size
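Purified cruzain at 1.5 nM, pre-incubated 15 min with compound at room temperature in 100 mM sodium acetate pH 5.5, 5 mM DTT, 0.00005% Triton X-100. Reaction started with 2 uM Z-FR-AMC; AMC fluorescence increase over 60 s gives rate.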
Hits are given with their value. Many of the other results were omitted from the sample, so hits are more common in it than they were. Unless noted, the call rests on the fitted dose curve; in most records, active means well fitted curve in the direction sought with a large enough effect; inconclusive means small, poorly fitted or top-dose-only effect, or another doubt; inactive means no such curve, though single readings can be large; an effect the other way counts as inactive or inconclusive.

Screening Nc1nc(NC(=O)c2cccc(S(=O)(=O)N3CCCCCC3)c2)nc(-c2ccccc2)n1 returned Cruzain Triton inactive, NS1 function inh inactive and Cruzain inh noDet 20µM.
For CC(C)N(Cc1ccccc1)C(=O)CN1C(=O)CSc2ccc(S(=O)(=O)N3CCCC3)cc21 the results were Cruzain Triton inactive and Cruzain inh noDet inactive.
For Cc1ccc(-c2cn(-c3cccc(Cl)c3)c(S(=O)(=O)CC(=O)Nc3cccc(C)c3)n2)cc1 the results were Cruzain Triton inactive and Cruzain inh noDet 15.8µM.
`CCCn1c(-c2ccc(F)cc2)nc2c(NCCCCN(C)C)nc(C)nc21` gave Cruzain Triton inactive and Cruzain inh noDet inactive.
Screening COc1cc2c(cc1OC)n(CC(=O)c1ccc(F)cc1)c(=O)n1nc(CCn3nc(C)cc3C)nc21 returned Cruzain Triton inactive and Cruzain inh noDet inactive.
`COc1cc(/C=N/NC(=O)c2ccncc2)ccc1OCCN1CCCCC1` gave Cruzain Triton inactive, NS1 function inh inactive and Cruzain inh noDet inactive.
Cc1ccc2c(c1)C1CCCC3C1N2CC(=O)N3Cc1ccccc1 (configuration not stated) was read as Cruzain Triton inactive, NS1 function inh inactive and Cruzain inh noDet 12.6µM.
`CCNc1ncc2nc(-c3cc(F)cc(F)c3)c(=O)n(Cc3cccs3)c2n1` gave Cruzain Triton inactive and Cruzain inh noDet inactive.
`O=C(Nc1nc2c(ccc3ccccc32)s1)c1cc([N+](=O)[O-])ccc1N1CCOCC1` gave NS1 function inh inactive.
Screening O=C(Nc1ccccc1-c1nnn(CC(=O)N2CCCc3ccccc32)n1)c1ccc(Cl)cc1 returned Cruzain Triton inactive, NS1 function inh inactive and Cruzain inh noDet 32µM.
Screening Cc1ccc(C)c(N2CCN(C(=O)C3CCN(c4nc5ccc(C)cc5[nH]4)CC3)CC2)c1 returned Cruzain Triton inactive and Cruzain inh noDet inactive.
O=[N+]([O-])c1ccc(COc2ccc(-c3[nH]ncc3-c3ccc(Cl)cc3)c(O)c2)cc1 was read as Cruzain Triton inactive, NS1 function inh inactive and Cruzain inh noDet inconclusive.
For Cc1ccc(C)c(N2CCN(S(=O)(=O)c3ccc(-c4cnc(C5CC5)o4)cc3)CC2)c1 the results were Cruzain Triton inactive and Cruzain inh noDet inactive.
For Cc1ccc(-c2cc(C(=O)N(Cc3ccccc3)Cc3ccco3)no2)cc1F the results were Cruzain Triton inactive and Cruzain inh noDet inactive.
For O=C(Nc1ccc(F)cc1)Nc1ccc(N2CCCC2)c(S(=O)(=O)Nc2ccccc2Cl)c1 the results were Cruzain Triton inactive, NS1 function inh inactive and Cruzain inh noDet 3.2µM.
Screening CCOc1ccc(C(=O)Nc2cccc(NC(=O)c3ccc(C(C)(C)C)cc3)c2)cc1Br returned Cruzain Triton inactive and Cruzain inh noDet 7.9µM.
Screening Nc1nc2ncc(=O)[nH]c2c(=O)[nH]1 returned Cruzain Triton inactive and Cruzain inh noDet inactive.
`O=C(COc1ccccc1)Nc1ccccc1N1CCN(c2ccc(F)cc2)CC1` gave Cruzain Triton inactive, NS1 function inh inactive and Cruzain inh noDet inactive.
Screening CCOc1cc(CNC(=O)C2COc3ccccc3C2)cc(OCC)c1OCC (configuration not stated) returned Cruzain Triton inactive and Cruzain inh noDet inactive.
CCOC(=O)c1ccccc1NC(=O)Cn1ncc2c1-c1ccccc1OC2 was read as Cruzain Triton inactive and Cruzain inh noDet inactive.
O=C(Nc1ccc(O)c(-c2nc3ccccc3o2)c1)c1ccc(Br)cc1 was read as Cruzain Triton inactive and Cruzain inh noDet inactive.
For Cc1ccc(NC(=O)Cn2nc(N3CCN(c4ccccc4)CC3)ccc2=O)cc1F the results were Cruzain Triton inactive and Cruzain inh noDet inconclusive.
Screening CC(C)CCn1nnnc1C(C(C)C)N1CCC(C(N)=O)CC1 (configuration not stated) returned Cruzain Triton inactive, NS1 function inh inactive and Cruzain inh noDet inactive.
Screening COC(=O)c1c(NC(=O)CN2C(=O)NC3(CCc4ccccc4C3)C2=O)sc2c1CCCCC2 (configuration not stated) returned Cruzain Triton inactive, NS1 function inh inactive and Cruzain inh noDet 13µM.
`Cc1ccc2c(c1)c1c(c(=O)n(-c3ccccc3C)c(=O)n1Cc1ccccc1F)n2C` gave Cruzain Triton inactive and Cruzain inh noDet inactive.
Screening COc1ccc2cc(C(=O)NCc3ccc4c(c3)CCN4C(=O)c3ccc(F)cc3)[nH]c2c1 returned Cruzain Triton inactive and Cruzain inh noDet 25µM.
Screening COc1ccc(NC(=O)Cn2c(=O)oc3cc(S(=O)(=O)N4CCCCC4C)ccc32)cc1 (configuration not stated) returned Cruzain Triton inactive and Cruzain inh noDet inactive.
For COc1cc(/C=N/Nc2cccc(C)c2)ccc1OC(=O)c1cccs1 the results were Cruzain Triton inactive, NS1 function inh inactive and Cruzain inh noDet 16µM.
`O=C(Nc1ccc(-c2nc3ccccc3[nH]2)cc1)c1ccccc1NS(=O)(=O)c1ccc(F)cc1` gave Cruzain Triton inactive, NS1 function inh inactive and Cruzain inh noDet 16µM.
CN1CCN(CCCNC(=O)C2CCN(c3nnc(-n4cccc4)s3)CC2)CC1 was read as Cruzain Triton inactive, NS1 function inh inactive and Cruzain inh noDet inactive.
For CCOc1ccc(C2=Nn3c(nnc3-c3ccccc3)SC2)cc1Cl the results were Cruzain Triton inactive, NS1 function inh inactive and Cruzain inh noDet 20µM.
For Fc1ccccc1/C=N/NC(=S)Nc1ccc(Cl)cc1Cl the results were Cruzain Triton inactive, NS1 function inh inactive and Cruzain inh noDet 10µM.
For COc1ccc(CNC(=O)c2ccc(CN3CCOCC3)cc2)cc1 the results were Cruzain Triton inactive, NS1 function inh inactive and Cruzain inh noDet inactive.
Screening COc1ccc([C@]23Cc4cc(OC)c(OC)cc4C(O2)c2c(cc(C)n(Cc4ccccc4)c2=O)O3)cc1 returned NS1 function inh inactive.
Screening O=C1CSC(c2cn(-c3ccccc3)nc2-c2cc3ccccc3o2)N1Cc1ccccc1 (configuration not stated) returned Cruzain Triton inactive, NS1 function inh inactive and Cruzain inh noDet inconclusive.
`Cc1cccc(NC(=O)CSc2nc(-c3ccccc3)cn2-c2ccccc2)c1C` gave Cruzain Triton inactive and Cruzain inh noDet inconclusive.
Screening Cc1cccc(CN2C(=O)c3ccccc3Sc3ccc(C(=O)NC4CCCCC4)cc32)c1 returned Cruzain Triton inactive and Cruzain inh noDet 13µM.
Cc1ccccc1CN1C(=O)c2ccccc2Sc2ccc(C(=O)NCc3cccs3)cc21 was read as Cruzain Triton inactive and Cruzain inh noDet inconclusive.
For CN(C)c1ccc(N)cc1 the results were Cruzain Triton inactive and Cruzain inh noDet inactive.
COc1ccc(NC(=S)Nc2cccc([N+](=O)[O-])c2)cc1 was read as Cruzain Triton inactive, NS1 function inh inactive and Cruzain inh noDet inactive.
Screening O=C(Nc1c(Cl)cccc1Cl)c1cc(-c2ccco2)on1 returned NS1 function inh inactive.
CC1CCC(NC(=O)c2ccc3c(c2)N(Cc2cccc(F)c2)C(=O)c2ccccc2S3)CC1 (configuration not stated) was read as Cruzain Triton inactive and Cruzain inh noDet inconclusive.
For O=C1CC(N(CCc2ccccc2)C(=S)Nc2cc(Cl)ccc2Cl)C(=O)N1c1c(Cl)cccc1Cl (configuration not stated) the results were Cruzain Triton inactive, NS1 function inh inconclusive and Cruzain inh noDet 13µM.
For O=C(CSc1nc2ccccc2s1)N1c2ccccc2Sc2ccc(C(F)(F)F)cc21 the results were Cruzain Triton inactive, NS1 function inh inactive and Cruzain inh noDet 10µM.
`COc1ccc(C(=O)/C=C/c2cn(CC(O)CN3CCc4ccccc43)c3ccccc23)cc1OC` (configuration not stated) gave Cruzain Triton inactive and Cruzain inh noDet inactive.
Screening COc1ccccc1C(=O)ON=C1c2ccccc2-c2ccccc21 returned Cruzain Triton inactive, NS1 function inh inactive and Cruzain inh noDet inconclusive.
Cc1ccc(-c2cn(-c3cccc(Cl)c3)c(S(=O)(=O)CC(=O)Nc3ccccc3F)n2)cc1 was read as Cruzain Triton inactive and Cruzain inh noDet 15.8µM.
